“And” between values parts separate entries of the source, which are not always exact repeats. Identical values can stand only once. Inconclusive results are not listed. The source made the active and inactive calls. Rule for the calls, unless noted: active = hit-call score of the fitted dose curve at least 0.9, where 1 is the maximum; inactive = score below 0.9.
Experiments:
[1] = BSK_3C_VCAM1: BioMAP Diversity Plus: 3C Assay for Vascular cell adhesion molecule 1 (VCAM1) Biomarker Activity (AID 2282999); conditions: BioMAP 3C HUVEC, VCAM1 ELISA, cytokine-stimulated; actives raise or lower the signal
How it was run: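 Vascular primary endothelium (human umbilical vein) was exposed to chemicals and assayed 24 h later. VCAM-1 levels came from ELISA, with DMSO serving as baseline for bidirectional fitting.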

[2] = BSK_4H_Eotaxin3: BioMAP Diversity Plus: 4H Assay for Eotaxin 3 Biomarker Activity (AID 2283000); conditions: primary human endothelial cells (HUVEC); actives raise or lower the signal
How it was run: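 Human umbilical vein endothelial cells (BSK_4H system) dosed with test chemical; Eotaxin-3 (CCL26) measured by ELISA 24 h after dosing. Bidirectional curve fitting relative to DMSO negative control as baseline.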

[3] = molecular target: human Peroxisome Proliferator-activated Receptor alpha (PPARa), PPARA (gene 5465) (UniProt Q07869); assay: ATG_PPARa_TRANS: Attagene TRANS-FACTORIAL HepG2 Assay for human Peroxisome Proliferator-activated Receptor alpha (PPARa) (AID 2283001; active = hit-call score of the fitted dose curve at least 0.9, where 1 is the maximum;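 for AC50: potency for gain of reporter signal over DMSO so agonist or activator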)
How it was run: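 Cells (HepG2) are transfected with multiple reporter transcription units, exposed to chemical for 24 h, then total RNA is reverse-transcribed and amplified. Labelled products are quantified by capillary electrophoresis; induction is referenced to DMSO.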

[4] = molecular target: human Peroxisome Proliferator-activated Receptor delta (PPARd), PPARD (gene 5467) (UniProt Q03181); assay: ATG_PPARd_TRANS: Attagene TRANS-FACTORIAL HepG2 Assay for human Peroxisome Proliferator-activated Receptor delta (PPARd) (AID 2283002; active = hit-call score of the fitted dose curve at least 0.9, where 1 is the maximum)
How it was run: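 HepG2 cells transiently transfected with multiplexed GAL4-UAS reporter units and exogenous chimeric NR-Gal4 proteins; 24 h compound exposure. Reporter mRNA measured by RT-PCR, 6-FAM labelling, HpaI digestion and capillary electrophoresis; gain of signal versus DMSO.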

[5] = read-out: Intercellular Adhesion Molecule 1 (ICAM1), ICAM1 (gene 3383); assay: BSK_3C_ICAM1: BioMAP Diversity Plus: 3C Assay for Intercellular Adhesion Molecule 1 (ICAM1) Biomarker Activity (AID 2283003); conditions: primary human endothelial cells (HUVEC); actives raise or lower the signal
How it was run: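 ELISA readout of ICAM1 in human umbilical vein endothelial cells in the 3C system, taken 24 h post-dose. Gain or loss of signal versus DMSO was fitted in both directions, with SRB total-protein staining run in parallel.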

[6] = BSK_3C_Proliferation: Cell Proliferation Assessment in the BioMAP Diversity Plus: 3C Assay (AID 2283006); conditions: primary human endothelial cells (HUVEC);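 for AC50: potency may reflect either rise or fall in cell number versus DMSO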
How it was run: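 Proliferation as total protein: sulforhodamine B (0.1%) stain of TCA-fixed subconfluent human umbilical vein endothelial cells, absorbance 560 nm, 48 h after dosing. Activity fitted in both directions against DMSO baseline.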

[7] = molecular target: Peroxisome proliferator-activated receptor gamma (Homo sapiens) (UniProt P37231); assay: ATG_PPARg_TRANS: Attagene TRANS-FACTORIAL HepG2 Assay for human Peroxisome Proliferator-activated Receptor-gamma (PPARg) (AID 2283007; active = hit-call score of the fitted dose curve at least 0.9, where 1 is the maximum)
How it was run: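 Human hepatoma HepG2, transient MRTU transfection, 24 h treatment. mRNA reporter signal by RT-PCR plus capillary electrophoresis, fluorescence detection; fitted for increase over DMSO negative control.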

[8] = molecular target: Nuclear receptor subfamily 1 group I member 2 (Homo sapiens) (UniProt O75469); assay: ATG_PXR_TRANS: Attagene TRANS-FACTORIAL HepG2 Assay for human Pregnane X Receptor (PXR) (AID 2283008; active = hit-call score of the fitted dose curve at least 0.9, where 1 is the maximum)
How it was run: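 Transactivation by exogenous PXR–GAL4 fusion measured as reporter transcript induction after 24 h compound treatment of transfected human HepG2 cells. Read-out via RT-PCR and capillary electrophoresis of labelled fragments, fitted upward relative to DMSO.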

[9] = molecular target: human Retinoic Acid Receptor beta (RARb), RARB (gene 5915) (UniProt P10826); assay: ATG_RARb_TRANS: Attagene TRANS-FACTORIAL HepG2 Assay for human Retinoic Acid Receptor beta (AID 2283004; active = hit-call score of the fitted dose curve at least 0.9, where 1 is the maximum)
How it was run: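 Induction of reporter mRNA from a chimeric RARb-Gal4 construct was measured by RT-PCR, FAM labelling, HpaI digestion and capillary electrophoresis. Measurements followed 24 h compound treatment of transiently transfected human HepG2 liver cells, with DMSO as baseline.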

[10] = molecular target: Retinoic acid receptor alpha (Homo sapiens) (UniProt P10276); assay: ATG_RARa_TRANS: Attagene TRANS-FACTORIAL HepG2 Assay for human Retinoic Acid Receptor alpha (RARa) (AID 2283005; active = hit-call score of the fitted dose curve at least 0.9, where 1 is the maximum)
How it was run: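 HepG2 cells transiently transfected with multiple reporter units expressing chimeric RARα-GAL4 fusion, with GAL4-UAS-driven reporters. After 24 h compound exposure, reporter mRNA induction quantified by RT-PCR and capillary electrophoresis with fluorescent labeling; gain-of-signal fitted relative to DMSO control.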

Measured: AC50

Sequence of Nuclear receptor subfamily 1 group I member 2 (Homo sapiens) (O75469 whole entry, looked up, the tested form may be a part): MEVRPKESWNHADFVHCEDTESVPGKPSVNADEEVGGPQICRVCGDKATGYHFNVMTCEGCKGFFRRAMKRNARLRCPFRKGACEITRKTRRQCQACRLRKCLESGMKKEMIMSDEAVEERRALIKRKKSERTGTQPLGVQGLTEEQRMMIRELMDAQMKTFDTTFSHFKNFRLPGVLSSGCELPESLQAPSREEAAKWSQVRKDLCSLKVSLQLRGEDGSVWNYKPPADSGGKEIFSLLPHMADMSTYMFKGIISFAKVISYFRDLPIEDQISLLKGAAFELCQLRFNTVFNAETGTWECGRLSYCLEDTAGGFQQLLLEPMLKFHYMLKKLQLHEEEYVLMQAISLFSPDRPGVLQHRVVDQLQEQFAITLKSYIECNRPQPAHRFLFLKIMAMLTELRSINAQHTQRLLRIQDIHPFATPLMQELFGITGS
Sequence of human Retinoic Acid Receptor beta (RARb), RARB (gene 5915) (P10826 whole entry, looked up, the tested form may be a part): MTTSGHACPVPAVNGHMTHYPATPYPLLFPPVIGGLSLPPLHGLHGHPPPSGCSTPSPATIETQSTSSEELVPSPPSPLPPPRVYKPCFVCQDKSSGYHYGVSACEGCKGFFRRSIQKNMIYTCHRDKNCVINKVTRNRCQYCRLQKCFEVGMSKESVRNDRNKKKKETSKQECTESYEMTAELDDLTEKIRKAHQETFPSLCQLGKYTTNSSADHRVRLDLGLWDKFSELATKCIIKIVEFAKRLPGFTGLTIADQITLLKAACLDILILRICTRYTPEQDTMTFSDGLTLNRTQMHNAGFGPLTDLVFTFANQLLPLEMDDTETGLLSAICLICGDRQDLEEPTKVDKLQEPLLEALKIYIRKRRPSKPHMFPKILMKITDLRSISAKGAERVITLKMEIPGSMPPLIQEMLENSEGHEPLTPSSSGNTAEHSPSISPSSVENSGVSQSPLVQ
Sequence of Retinoic acid receptor alpha (Homo sapiens) (P10276 whole entry, looked up, the tested form may be a part): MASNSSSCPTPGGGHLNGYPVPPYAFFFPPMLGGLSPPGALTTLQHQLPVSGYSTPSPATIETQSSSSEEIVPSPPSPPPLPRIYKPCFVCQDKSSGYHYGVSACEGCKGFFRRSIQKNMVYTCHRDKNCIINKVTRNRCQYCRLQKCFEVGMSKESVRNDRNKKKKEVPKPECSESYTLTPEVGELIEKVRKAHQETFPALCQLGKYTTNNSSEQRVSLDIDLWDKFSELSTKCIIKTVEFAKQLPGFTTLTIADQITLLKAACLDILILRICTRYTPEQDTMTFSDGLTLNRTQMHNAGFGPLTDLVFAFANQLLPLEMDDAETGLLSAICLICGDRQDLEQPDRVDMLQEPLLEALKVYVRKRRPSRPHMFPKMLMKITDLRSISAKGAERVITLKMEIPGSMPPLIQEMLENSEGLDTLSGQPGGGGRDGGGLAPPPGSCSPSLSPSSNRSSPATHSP
Sequence of human Peroxisome Proliferator-activated Receptor alpha (PPARa), PPARA (gene 5465) (Q07869 whole entry, looked up): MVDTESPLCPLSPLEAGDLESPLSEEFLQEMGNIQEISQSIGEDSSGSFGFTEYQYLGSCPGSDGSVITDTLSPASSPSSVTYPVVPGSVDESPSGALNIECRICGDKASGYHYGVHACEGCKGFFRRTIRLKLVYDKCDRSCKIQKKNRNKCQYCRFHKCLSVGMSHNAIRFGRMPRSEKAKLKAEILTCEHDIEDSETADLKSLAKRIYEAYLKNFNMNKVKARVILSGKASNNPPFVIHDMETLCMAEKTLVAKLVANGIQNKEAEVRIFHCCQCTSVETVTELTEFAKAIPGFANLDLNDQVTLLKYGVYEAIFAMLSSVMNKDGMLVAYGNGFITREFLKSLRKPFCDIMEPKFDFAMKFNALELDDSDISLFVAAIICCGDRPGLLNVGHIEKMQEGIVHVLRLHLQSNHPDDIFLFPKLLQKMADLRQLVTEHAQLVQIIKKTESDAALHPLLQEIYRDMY
Sequence of human Peroxisome Proliferator-activated Receptor delta (PPARd), PPARD (gene 5467) (Q03181 whole entry, looked up, the tested form may be a part): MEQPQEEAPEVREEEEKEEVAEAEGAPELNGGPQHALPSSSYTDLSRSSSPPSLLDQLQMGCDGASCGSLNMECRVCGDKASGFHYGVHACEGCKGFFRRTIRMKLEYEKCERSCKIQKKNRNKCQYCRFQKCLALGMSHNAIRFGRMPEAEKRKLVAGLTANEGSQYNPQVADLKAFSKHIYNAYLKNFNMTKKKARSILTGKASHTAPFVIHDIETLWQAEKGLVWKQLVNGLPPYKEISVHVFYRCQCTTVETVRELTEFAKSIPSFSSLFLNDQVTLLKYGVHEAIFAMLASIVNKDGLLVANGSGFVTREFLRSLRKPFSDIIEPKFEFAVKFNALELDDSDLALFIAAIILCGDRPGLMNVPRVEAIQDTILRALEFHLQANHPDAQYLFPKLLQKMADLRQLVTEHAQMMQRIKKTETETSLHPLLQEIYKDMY
Sequence of Peroxisome proliferator-activated receptor gamma (Homo sapiens) (P37231 whole entry, looked up): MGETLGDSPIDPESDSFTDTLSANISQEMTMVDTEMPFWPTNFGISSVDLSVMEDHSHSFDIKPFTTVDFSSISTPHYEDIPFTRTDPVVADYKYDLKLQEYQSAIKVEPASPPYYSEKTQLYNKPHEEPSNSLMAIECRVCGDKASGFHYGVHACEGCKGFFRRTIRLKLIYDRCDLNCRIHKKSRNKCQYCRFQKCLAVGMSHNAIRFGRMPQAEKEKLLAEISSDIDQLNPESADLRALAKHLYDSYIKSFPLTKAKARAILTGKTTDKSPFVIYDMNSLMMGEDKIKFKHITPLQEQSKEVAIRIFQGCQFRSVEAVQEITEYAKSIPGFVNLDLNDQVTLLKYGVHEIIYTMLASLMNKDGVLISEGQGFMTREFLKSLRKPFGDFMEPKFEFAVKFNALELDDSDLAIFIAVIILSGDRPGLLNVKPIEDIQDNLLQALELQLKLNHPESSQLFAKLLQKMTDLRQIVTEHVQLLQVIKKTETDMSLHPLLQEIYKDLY

C=CC(=O)OCC(CC)(COC(=O)C=C)COC(=O)C=C
inactive: [3] | [4]
active: [1] 2.55 µM | [2] 2.41 µM | [5] 2.71 µM | [6] 1.7 µM | [7] 24.3 µM | [8] 0.793 µM

c1ccc(OP(Oc2ccccc2)Oc2ccccc2)cc1
not listed: [4] | [9] | [10]
inactive: all other assays above

Cc1c([N+](=O)[O-])cc2c(c1[N+](=O)[O-])C(C)(C)CC2(C)C
active: [6] 2.4 µM | [8] 0.862 µM
not listed: [2] | [3]
inactive: all other assays above

O=P1(N(CCCl)CCCl)NCCCO1 (stereo unspecified)
not listed: [9] | [10]
inactive: all other assays above

O=C(O)C1C(C(=O)O)C2(Cl)C(Cl)=C(Cl)C1(Cl)C2(Cl)Cl (stereo unspecified)
inactive: [1] | [3] | [5] | [6] | [8]

CC(C)(C)OOC(C)(C)C
inactive: [1] | [4] | [5] | [6]

O=P(Oc1ccccc1)(Oc1ccccc1)Oc1ccccc1
inactive: [4] | [5]
active: [1] 27.6 µM | [6] 24.9 µM | [7] 5.5 µM | [8] 0.693 µM

COP(=O)(CCC(=O)NCO)OC
inactive: [1] | [4] | [5] | [6] | [7]

O=c1ssc(Cl)c1Cl
active: [1] 5.62 µM | [5] 11.3 µM | [6] 1.45 µM | [7] 33.4 µM
inactive: [4] | [8]

Nc1ccc2ccccc2c1
active: [2] 9.1 µM
not listed: [4]
inactive: all other assays above

CCCCN(CCCC)SN(C)C(=O)Oc1cccc2c1OC(C)(C)C2
active: [1] 28.4 µM | [5] 29.8 µM | [6] 19.8 µM | [7] 12.3 µM | [8] 16 µM
inactive: [4]

Cc1ccc2c(c1N)C(=O)c1ccccc1C2=O
active: [8] 2.89 µM
not listed: [2] | [9] | [10]
inactive: all other assays above

Cc1ccc(N)cc1N
inactive: [1] | [3] | [5] | [6]

CC(Cc1ccc(OCC(=O)O)cc1)NCC(O)c1csc(C(F)(F)F)n1 (stereo unspecified)
inactive: [1] | [2] | [5] | [6] | [7]

Nc1cc2c3c(c1)C(c1ccccc1)=N[C@@H](NC(=O)c1cccnc1)C(=O)N3CC2
active: [7] 48.4 µM | [8] 11.2 µM
not listed: [9] | [10]
inactive: all other assays above

O=C(O)C(F)(F)OC(F)(F)C(F)(F)OC(F)(F)F
active: [3] 17.9 µM and 15.4 µM | [7] 122 µM and 84.6 µM
not listed: [2] | [9]
inactive: all other assays above

CC(O)C(F)(F)C(F)(F)F (stereo unspecified)
not listed: [4]
inactive: all other assays above

CSC(C)(C)C=NO
inactive: [1] | [3] | [4] | [5] | [6]

O=C(O)C=CC(F)(C(F)(F)F)C(F)(F)F
not listed: [2] | [9] | [10]
inactive: all other assays above

O=S1(=O)OCC2C(CO1)C1(Cl)C(Cl)=C(Cl)C2(Cl)C1(Cl)Cl (stereo unspecified)
inactive: [1] | [4] | [5]
active: [2] 13.1 µM | [6] 25.1 µM | [8] 2.37 µM

OCC1CO1 (stereo unspecified)
inactive: [1] | [3] | [4] | [5] | [6] | [7]

c1ccc2c(c1)Nc1ccccc1S2
active: [6] 21.6 µM | [7] 26.7 µM | [8] 11.1 µM
inactive: [1] | [3] | [4] | [5]

CN(C)C(=O)Cl
not listed: [2] | [4] | [7]
inactive: all other assays above

Nc1ccc([N+](=O)[O-])cc1Cl
not listed: [3] | [9] | [10]
inactive: all other assays above

FC(F)(F)C(F)(C(F)(F)F)C(F)(F)C(F)(F)CC1CO1 (stereo unspecified)
not listed: [3] | [4]
inactive: all other assays above

From PubChem BioAssay (EPA / NIEHS)
